The list is not random: actives were taken first. Their share in the collection is about 2.4%.
Pf Dd2 inh: P. falciparum Dd2 growth inhibition. SYBR Green, 72 h; stronger effect = lower value. activity change, % at 10 µM. 2.3% of 94,000 active. AID 1159554; in the data active = activity change below about -80%
C diff HTS: inhibitors of Clostridium difficile growth | growth activity, negative = inhibition, % at 16 µg/mL (by protocol) | 0.25% of 86,000 active | Clostridium difficile clinical isolate growth, OD600, 24 h; stronger effect = lower value;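 active = mean growth activity at or below -80% and every replicate also at or below -80%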;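 also: 0% = DMSO wells and -100% = levofloxacin 16 µg/mL wells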
* hit, by the source's call; u = inconclusive; x = no result shown; ! = not confirmed by another sample.

SMILES	Pf Dd2 inh	C diff HTS
C[C@@H]1CCCCO[C@H](CN(C)Cc2ccc3c(c2)OCO3)[C@H](C)CN([C@H](C)CO)C(=O)c2cc(NS(=O)(=O)c3ccc(Cl)cc3)ccc2O1	-82.8*!	x
C[C@@H]1CN([C@H](C)CO)C(=O)c2c(c3ccccc3n2C)-c2ccccc2CO[C@H]1CN(C)C(=O)Nc1ccc2c(c1)OCO2	-69.1	-2.8
CC(C)C#Cc1ccc2c(c1)O[C@H](CN(C)C(=O)Cc1ccccn1)[C@@H](C)CN([C@H](C)CO)S2(=O)=O	-37.0	6.3
Cc1noc(C)c1NC(=O)Nc1ccc2c(c1)C(=O)N([C@@H](C)CO)C[C@@H](C)[C@H](CN(C)C(=O)Nc1ccc(C(F)(F)F)cc1)OCCCC[C@H](C)O2	-40.1	-3.7
CN(C)CC(=O)N[C@@H]1CC[C@@H](CCNC(=O)Nc2ccc(C(F)(F)F)cc2)O[C@@H]1CO	8.0	-100.3*
CC(=O)N[C@H]1CC[C@@H](CCNC(=O)Nc2ccc(C(F)(F)F)cc2)O[C@H]1CO	21.1	-10.8
CC(C)C#Cc1ccc([C@@H]2[C@@H](CO)N3C(=O)CN(C(=O)C4CCCCC4)C[C@H]23)cc1	-21.2	28.4
CCCC(=O)N1CC2(CCN(C(=O)Nc3cccc(F)c3)CC2)c2c(n(C)c3cc(OC)ccc23)[C@H]1CO	-86.0*	1.2
CCCN(C)C[C@@H]1OCCCC[C@@H](C)Oc2ccc(NS(=O)(=O)c3ccc(Cl)cc3)cc2C(=O)N([C@H](C)CO)C[C@@H]1C	-60.9	-0.4
CC(C)C#Cc1ccc([C@@H]2[C@@H](CO)N3C(=O)CN(C(=O)C4CCCCC4)C[C@@H]23)cc1	-85.1*	49.8
C[C@@H]1CCCCO[C@@H](CN(C)Cc2ccc(Cl)c(Cl)c2)[C@H](C)CN([C@H](C)CO)C(=O)c2cc(NC(=O)Nc3ccc4c(c3)OCO4)ccc2O1	-87.5*	11.6
CCC(=O)N1CC2(C1)[C@@H](c1ccc(-c3cccc(OC)c3)cc1)[C@@H](CO)N2C(C)=O	-89.7*	-4.3
COc1ccc(CN2CC3(CN(C(=O)c4ccccc4)C3)c3c([nH]c4cc(OC)ccc34)[C@@H]2CO)cc1	-47.8	-2.5
C[C@@H]1CN([C@H](C)CO)S(=O)(=O)c2ccc(C#Cc3ccccc3)cc2O[C@@H]1CN(C)CC1CC1	-60.3	3.9
C[C@@H]1CN([C@H](C)CO)C(=O)c2c(c3ccccc3n2C)-c2ccccc2CO[C@H]1CN(C)C(=O)c1ccccc1	-27.1	x
COc1ccc2c3c(n(C)c2c1)[C@@H](CO)N(C(=O)C1CC1)CC31CCN(C(=O)Nc2cccc(F)c2)CC1	-91.2*	3.5
C[C@@H]1CCCCO[C@H](CN(C)S(=O)(=O)c2ccc(F)cc2)[C@@H](C)CN([C@H](C)CO)C(=O)c2cc(NC(=O)c3ccccc3)ccc2O1	-32.3	-3.3
COc1ccc(NC(=O)Nc2ccc3c(c2)CC(=O)N([C@@H](C)CO)C[C@H](C)[C@@H](CN(C)C(=O)Nc2ccc(C(F)(F)F)cc2)O3)cc1	-17.2	-8.5
CN1CCCCN2[C@H](CO)[C@H](c3ccc(-c4ccc(F)cc4)cc3)[C@H]2C1	14.6	4.4
CCCNC(=O)Nc1ccc2c(c1)C(=O)N(C)C[C@H](OC)[C@H](C)CN(CCC)[C@@H](C)CO2	21.6	2.1
C[C@@H]1CN([C@H](C)CO)C(=O)c2c(c3ccccc3n2C)-c2ccccc2CO[C@@H]1CN(C)C(=O)[C@H](C)c1ccccc1	-90.8*	-8.9
Cn1cnc(S(=O)(=O)N[C@@H]2C=C[C@H](CC(=O)Nc3ccccc3)O[C@@H]2CO)c1	x	2.5
C[C@H](CO)N1C[C@H](C)[C@@H](CN(C)C(=O)Nc2ccc(C(F)(F)F)cc2)Oc2ccc(NC(=O)Nc3ccc4c(c3)OCO4)cc2CC1=O	-22.6	10.2
COc1ccc(-c2ccc3n(c2=O)C[C@H]2N[C@@H]3[C@@H](C(=O)N3CCCCC3)[C@@H]2CO)cc1	24.2	-0.2
C[C@@H]1CN([C@H](C)CO)C(=O)c2c(c3ccccc3n2C)-c2ccccc2CO[C@H]1CN(C)Cc1ccc2c(c1)OCO2	-36.9	-3.9
Cc1ccc(S(=O)(=O)Nc2ccc3c(c2)C(=O)N([C@@H](C)CO)C[C@H](C)[C@@H](CN(C)Cc2ccc4c(c2)OCO4)OCCCC[C@@H](C)O3)cc1	-80.8*	-71.3
COc1ccc(C#Cc2ccc3c(c2)[C@@H]2[C@@H](CCN2C(=O)C2CCCC2)[C@@H](CO)N3)cc1	u	29.1
C[C@@H]1CCCCO[C@H](CN(C)Cc2ccc(Cl)c(Cl)c2)[C@@H](C)CN([C@@H](C)CO)C(=O)c2cc(NC(=O)C3CCCCC3)ccc2O1	-91.3*	13.4
CCCC#Cc1ccc([C@H]2[C@H](CO)N3CCCCN(C(=O)NC4CCCC4)C[C@@H]23)cc1	-35.6	9.5
O=C(C1CCCC1)N1CC(=O)N2[C@H](CO)[C@@H](c3ccc(C#CCc4ccccc4)cc3)[C@@H]2C1	u	-14.2

Bioassay records from PubChem.
